Most compounds without a hit are left out; they make up all but 0.58% or so of the library.
PKM2 act – activators of human pyruvate kinase M2; P14618; purified PKM2, Kinase-Glo ATP luminescence, activation; response scale: 0% is enzyme alone, no compound; Potency, µM (highest dose often 57.5 µM), for inactives: at the top dose activation, most hits filed as activators; 0.34% of 260,000 active; AID 1631; further: potency means the concentration at half of the fitted maximal effect; on the % scale 0 is the no-effect control and ±100 the full control effect; nearly all actives have a fitted effect of over 55% in size
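Kinase-Glo luminescence reports ATP generated from ADP (0.1 mM) and PEP (0.5 mM) by purified hPK-M2 after 1 h at room temperature, pH 7.2 imidazole buffer; intermediate enzyme activity allows detecting inhibitors and activators.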
PINK1 expr mod – PINK1 expression modulation; PINK1 immunofluorescence, high-content cytometry, 24 h; Potency, µM (top dose mostly 76.6 µM), for inactives: top-dose activation (PINK1 increase), actives largely listed as activators; 0.2% of 410,000 active; active means well fitted activation curve with a large enough effect; inconclusive means small, poorly fitted or top-dose-only effect; cell line not stated here; further: potency means the concentration at half of the fitted maximal effect; % of control where 0% means no effect; nearly all actives have a fitted effect of over 65% in size
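Decision-based qHTS: stable cells, 24 h exposure to five compound concentrations, CCCP as control. Fixed cells stained for PINK1 plus nuclear, mitochondrial and cell markers, cytometer read.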
Epigenetic derep – epigenetic control regulation, reporter derepression. murine LDR cells, GFP reporter derepression, 30 h. Potency, µM (highest dose often 53.9 µM), inactives show at the top dose GFP activation, hits mostly activators. 0.2% of 280,000 active; further: potency means the concentration at half of the fitted maximal effect; % of control where 0% means no effect; nearly all actives have a fitted effect of over 60% in size
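Murine LDR cells bearing a silenced CMV-driven GFP reporter were exposed to compound for 30 h at 37 C. After PBS washes, GFP-positive cells (20-120 um objects) counted by laser-scanning microplate cytometry.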
IL2 activator – IL-2 activation; IL-2 activation reporter assay, cell-based qHTS; stimulated with anti-CD3/CD4/CD28 beads; in transgenic mouse T cells; activation, % (series mostly up to about 46 µM); 0.065% of 360,000 active; AID 652025; in the data active means activation above about 50%; inconclusive means mostly about 30% to 49%; further: 0% is about no effect
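Readout is EGFP and DsRed signal by fluorescent plate cytometry after 18 h at 37 degrees C. Transgenic mouse T cells (750/well) received compound for 60 min before bead stimulation (anti-CD3, anti-CD4, anti-CD28); memory T cells served as non-tolerant control.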
B2AR arrestin – beta2AR (human) beta-arrestin recruitment activity; P07550; beta-arrestin recruitment to beta2AR, cell-based reporter; Potency, µM (top dose mostly 46.1 µM), for inactives: at the highest dose activation, hits mostly activators; 0.02% of 330,000 active;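 further: potency means the concentration at half of the fitted maximal effect; 0% = DMSO controls and full agonism = EC100 isoproterenol or metaproterenol; nearly all actives have a fitted effect of over 65% in size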
Target sequence (P07550 whole entry, looked up): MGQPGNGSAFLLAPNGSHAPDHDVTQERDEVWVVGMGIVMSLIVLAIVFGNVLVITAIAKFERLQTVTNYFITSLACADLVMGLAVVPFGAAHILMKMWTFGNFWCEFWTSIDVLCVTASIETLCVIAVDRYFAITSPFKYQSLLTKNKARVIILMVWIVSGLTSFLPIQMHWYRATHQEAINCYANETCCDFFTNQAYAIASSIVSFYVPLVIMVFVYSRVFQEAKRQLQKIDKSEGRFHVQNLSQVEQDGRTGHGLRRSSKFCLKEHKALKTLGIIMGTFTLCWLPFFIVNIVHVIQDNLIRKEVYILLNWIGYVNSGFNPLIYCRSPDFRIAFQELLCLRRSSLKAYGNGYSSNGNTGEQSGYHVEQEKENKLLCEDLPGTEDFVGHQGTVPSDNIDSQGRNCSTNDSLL
An asterisk follows results filed as active; ? = inconclusive; . = no result given; [ ] = remark or other dose. Unless noted, the call rests on the fitted dose curve; in most records, active means well fitted curve in the direction sought with a large enough effect; inconclusive means small, poorly fitted or top-dose-only effect, or another doubt; inactive means no such curve, though single readings can be large; an effect the other way counts as inactive or inconclusive.

SMILES	PKM2 act	PINK1 expr mod	Epigenetic derep	IL2 activator	B2AR arrestin
Cc1cc(C(=O)Nc2ccccc2-c2nc(CNC(=O)c3ccc(F)cc3F)c(C)o2)c(C)o1	.	1.1%	.	.	.
O=C(c1cccc(F)c1)N(Cc1cc2cc3c(cc2nc1N1CCOCC1)CCC3)CC1CCCO1 (centres undefined)	.	1.6%	.	.	.
Cc1cnc(C)c(-c2ccc(F)c3c2OC(CNC(=O)Cc2c(C)[nH]c4ccccc24)C3)n1 (centres undefined)	.	0.2%	.	.	.
COc1ccccc1C(=O)Nc1cc(C)on1	-3.2%	0.2%	.	0.9	0.0%
CN1CCN(S(=O)(=O)c2ccc3c(c2)OCCO3)CC1	11.1%	2.5%	1.0%	2.5	-0.2%
N#C/C(=N\Nc1cccc(C(F)(F)F)c1)C(=O)c1ccsc1	10.0%	11.2µM*	-1.4%	-0.4	0.8%
COCc1c(C(=O)N2CCN(c3ccccc3O)CC2)cnn1-c1nccc(-c2cccs2)n1	.	0.9%	.	.	.
CCS(=O)(=O)Nc1cccc(C2=NN(S(=O)(=O)c3ccccc3)C(c3ccco3)C2)c1 (centres undefined)	?	-0.5%	-1.0%	-4.0	-0.7%
Cc1cc(Nc2cc(Cl)ccc2C)n2nc(-c3ccccc3)nc2n1	.	5.1%	25.1µM*	.	.
Cn1c(=S)c2[nH]c(SCCN3CCCC3)nc2n(C)c1=O	-3.5%	0.5%	-0.3%	-0.3	15.8µM*
COc1cccc(NC(=S)/C(=C(\[O-])c2cc(C)n(-c3ccccc3F)c2C)[n+]2ccc(N(C)C)cc2)c1	-6.4%	15.8µM*	-0.9%	-0.7	0.0%
Nc1c(C(=O)Nc2ccccc2)sc2nc3c(cc12)CN(Cc1ccccc1)CC3	.	22.2%	5.6%	.	.
COc1ccccc1-c1ccnc(-n2ncc(C(=O)NCC3(N4CCOCC4)CCCC3)c2C)n1	.	0.9%	.	.	.
CCCCCCCC[n+]1cccc2c3ccccc3ccc21	-7.5%	25.1µM*	1.0%	-0.5	-0.3%
CC[n+]1c(/C=C/Nc2ccccc2)oc2ccc(OC)cc21	-1.9%	2.0%	12.6µM*	10.3	-0.1%
Cc1ccccc1CN1c2ccccc2-c2nc(SCC(=O)NCCc3ccccc3)ncc2S1(=O)=O	.	2.7%	22.4µM*	.	.
Cc1ccc(/C=C2\CCC3=C2OC(N)=C(C#N)C3c2ccc(C)cc2)cc1 (centres undefined)	-1.8%	?	11.2µM*	26.0	0.5%
Cc1cc(C([O-])=C(C(=S)Nc2ccc(F)cc2)[n+]2ccccc2)c(C)n1-c1ccc(F)cc1	.	7.8%	.	-2.6	.
Cc1ccsc1CN1CCc2nnc(CCNC(=O)c3ccc(F)cc3)n2CC1	.	1.2%	.	.	.
COc1cccc(CN2CCC3(CC2)c2ccccc2[C@@H](NC(=O)c2ccccc2)[C@@H]3O)c1O	.	1.7%	.	.	.
COc1c(OC(C)=O)ccc(/C=C/c2ccc3ccccc3n2)c1[N+](=O)[O-]	2.0%	10µM*	0.4%	-1.1	-0.4%
CCOc1ccc(Nc2nc3c(C)cccc3cc2C#N)cc1	-0.2%	12.2%	.	57.5*	-0.3%
COC(=O)c1sc(NC(=O)c2cc(-c3ccccc3)nc3ccccc23)c(C#N)c1C	-43.8%	5.62µM*	-1.1%	0.4	0.0%
CCOc1ccc(NC(=O)c2sc3nc4c(cc3c2N)CN(Cc2ccccc2)CC4)cc1	.	10.8%	15.8µM*	.	.
Cc1c(CNC2CCCCC2)c(C(=O)O)c(C)n1Cc1c(F)cccc1Cl	.	-1.2%	0.3%	.	.
SMILES	PKM2 act	PINK1 expr mod	Epigenetic derep	IL2 activator	B2AR arrestin
CC(C)CN(c1ccccc1)S(=O)(=O)c1nnc(NC(=O)C2CCCCC2)s1	.	-0.5%	28.2µM*	.	.
COc1ccccc1C(=O)Nc1nc(-c2ccc(Br)cc2)ns1	.	1.0%	-3.2%	.	.
c1cncc(CSc2nnc3ccc(-c4cccs4)nn23)c1	25.1µM*	0.2%	5.8%	2.4	-0.2%
Cc1ccc2nc(CNC(=O)c3cc(NC(=O)c4ccccc4)cc4ncn(C5CCCC5)c34)cn2c1	.	-0.2%	.	.	.
CCOC(=O)/C(C#N)=N/Nc1ccc(S(=O)(=O)N2CCc3ccccc32)cc1	12.1%	15.8µM*	-1.0%	0.1	-0.5%
COc1ccc(/C=C2\SC(=S)N(CCCCCC(=O)Nc3cc(C)on3)C2=O)cc1OC	1.3%	14.1µM*	.	80.5*	-0.8%
Cc1cc(C)nc(S[C@H]2C[C@@H](C(=O)N3CCN(c4ccccc4F)CC3)N(Cc3ccccc3F)C2)n1	.	1.1%	.	.	.
c1cncc(CSc2nnc3ccc(-c4ccncc4)nn23)c1	19.7%	0.7%	-2.7%	0.9	-0.9%
COc1ccc(-c2cc(C(F)(F)F)c(C#N)c(SCC(=O)Nc3nc(C)co3)n2)cc1	-23.9%	8.91µM*	-1.0%	2.6	-0.1%
COC(=O)c1ccc(C(=O)N2CCc3c(C(=O)NC(C)c4ccco4)c(OC)cc(=O)n3CC2)cc1 (centres undefined)	.	0.1%	.	.	.
COc1ccc(NC(=O)CSc2nc3ccccc3cc2Cc2ccccc2)cc1	-1.7%	11.2µM*	1.3%	0.0	-0.4%
COc1cc(=O)n2c(c1C(=O)N(C)Cc1cscn1)CCN(Cc1c(C)[nH]c3ccccc13)CC2	.	1.3%	.	.	.
C/C(=N\NC(=O)CN1CCOCC1)C(C)(C)C	0.3%	10µM*	-5.7%	0.5	-0.2%
CC(C)(C)c1ccc(Oc2nc3ccccn3c(=O)c2/C=C(\C#N)c2nc3ccccc3[nH]2)cc1	.	28.2µM*	25.1µM*	.	.
Cc1ncc2c(c1CNC(=O)c1ccc3c(c1)OCO3)CCN(C(=O)/C=C/c1ccc(Cl)cc1)C2	.	0.0%	.	.	.
COc1cc(=O)n2c(c1C(=O)NCc1nonc1C)CCN(Cc1c[nH]c3ccccc13)CC2	.	0.6%	.	.	.
CO[C@H]1[C@H](NC(=O)c2ccco2)c2ccccc2C12CCN(Cc1cnn(-c3ccccc3)c1)CC2	.	-0.1%	.	.	.
COc1ccc(/C=C/c2sc3ccccc3[n+]2CCCCI)cc1OC	.	0.0%	.	.	.
Cc1oc(-c2ccccc2NS(C)(=O)=O)nc1CN(C)Cc1ccc(Cl)cc1	.	-0.9%	.	.	.
COc1ccccc1NC(=O)CN(c1ccc([N+](=O)[O-])cc1)S(=O)(=O)c1ccccc1	10µM*	-1.2%	-1.1%	-3.2	-0.2%
COc1ccc(NC(=O)c2c(NC(=O)CNCc3ccco3)sc3c2CCC3)cc1	-12.9%	6.5%	25.1µM*	-0.1	-0.9%
COc1cccc(CNC(=O)c2c(OC)cc(=O)n3c2CCN(C(=O)c2cc(C)ccc2C)CC3)c1	.	1.6%	.	.	.

From PubChem
